Assay results: PubChem BioAssay (Tox21)
The source made the active and inactive calls. The call rests on the fitted dose curve; in most records, active means well fitted activation curve with a large enough effect in the repeat runs; inconclusive means weak or mixed curves; inactive means flat fitted curve, though single readings scatter.

experiment: Caspase-3/7 induction in CHO-K1 cells by small molecules, qHTS assay (AID 1346980); conditions: CHO-K1 caspase-3/7 induction, Caspase-Glo luminescence, 17 h; series mostly up to 92.4 µM; caspase-3/7 activation: at the top concentration; further: nearly all actives have a fitted effect of over 15% in size
Procedure, shortened: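 Wild-type cells were seeded at 1,500 per well and settled 5 hr at 37 C, 5% CO2, then exposed to DMSO-dissolved compounds for 17 hr. Caspase-Glo 3/7 reagent was added, and luminescence was read after 30min at room temperature.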
On the % scale 0 is the no-effect control and ±100 the full control effect.

SMILES | caspase-3/7 activation
COc1cc2c(cc1OC)CN(C(=O)[C@H](C)N[C@@H](CCc1ccccc1)C(=O)O)[C@H](C(=O)O)C2 | 0.0153% [at 42.5 µM] (inactive)
O=C(Cn1ccnc1[N+](=O)[O-])NCc1ccccc1 | 0.525% [at 42.5 µM] (inactive)
COC(=O)/C=C\C(=O)O | -0.634% (inactive)
CCCCOC(=O)C(C)O (configuration not stated) | 0.811% (inactive)
N#CCC(=O)NN | -0.21% [at 42.5 µM] (inactive)
Cc1cc(C)c(C(=O)O)c(C)c1 | -1.21% (inactive)
CCOc1cccc(N)c1 | 0.0286% (inactive)
O=C(CCCl)NCCc1ccccc1 | 0.05% [at 42.5 µM] (inactive)
CC(=O)C1C(=O)C=C(C)OC1=O (configuration not stated) | 0.215% (inactive)
CCOc1ccccc1OCC1CNCCO1 (configuration not stated) | -0.727% [at 42.5 µM] (inactive)
CC1(C)O[C@H]2CC(=O)OC[C@]23[C@H]2CC[C@@]4(C)[C@H](c5ccoc5)OC(=O)[C@H]5O[C@]54[C@]2(C)C(=O)C[C@@H]13 | 0.884% [at 42.5 µM] (inactive)
CCO[Si](CC)(OCC)OCC | -2.1% (inactive)
CC(=O)CCc1ccc(OC(C)=O)cc1 | 0.385% (inactive)
CCCCCCC1(C)CCC(=O)O1 (configuration not stated) | 2.79% (inactive)
O=C(O)[C@H](O)c1ccccc1 | 1.3% [at 42.5 µM] (inactive)
C=CC/C=C/C | 0.227% (inactive)
CCC(C)C(=O)OCCc1ccccc1 (configuration not stated) | 0.347% (inactive)
COP(=O)(O)OP(=O)(O)OC | 1.92% (inactive)
O=C(O)c1cc2ccccc2nc1C(=O)O | -0.121% (inactive)

SMILES | caspase-3/7 activation
COc1cc(/C=C/C(N)=O)cc(OC)c1OC | -0.0265% [at 42.5 µM] (inactive)
COC(=O)c1cc(Cl)cc(Cl)c1 | 0.529% (inactive)
O=C1c2ccccc2C(=O)c2cc(Cl)ccc21 | -0.328% [at 8.39 µM] (inactive)
CO[C@@]1(NC(=O)Cc2cccs2)C(=O)N2C(C(=O)O)=C(COC(N)=O)CS[C@@H]21 | 0.0846% [at 42.5 µM] (inactive)
C[C@H]1[C@@H](c2ccccc2)NC(=O)N1C | -1.1% (inactive)
CC/C=C\CCOC(=O)c1ccccc1O | -0.495% (inactive)
Cc1ccccc1C(N)=O | 0.0014% (inactive)
OC1OCCOC1O (configuration not stated) | 0.0358% (inactive)
C/C=C(\C)C(C)=O | 0.472% (inactive)
COC(=O)c1ccccc1C(=O)O | 0.904% (inactive)
CC(C)c1ccc(C=O)cc1 | 0.0369% (inactive)
CCC/C=C(\C=O)CC | -0.875% (inactive)
CSc1cnccn1 | 0.648% (inactive)
CCOC(=O)CC1(C)OCC(C)O1 (configuration not stated) | 0.0867% (inactive)
CC(=O)CC(=O)OC(C)(C)C | 1.75% (inactive)
Cc1c(NC(=O)c2cccnc2)c(=O)n(-c2ccccc2)n1C | 0.605% [at 42.5 µM] (inactive)
c1ccc(-c2nn[nH]n2)cc1 | 0.0113% (inactive)
CCCCCCCCCCOC(C)=O | 0.25% (inactive)
